Bioassay records: PubChem, several laboratories
Hits are enriched below; roughly 27% of the tested compounds scored in any of these assays.
sEH inh – soluble epoxide hydrolase (human) inhibition | recombinant human sEH enzymatic activity assay | inhibition, % at 2 µM | 0.34% of 91,000 active | AID 707; in the data active means inhibition above about 80%
Target sequence (P34913 whole entry, looked up): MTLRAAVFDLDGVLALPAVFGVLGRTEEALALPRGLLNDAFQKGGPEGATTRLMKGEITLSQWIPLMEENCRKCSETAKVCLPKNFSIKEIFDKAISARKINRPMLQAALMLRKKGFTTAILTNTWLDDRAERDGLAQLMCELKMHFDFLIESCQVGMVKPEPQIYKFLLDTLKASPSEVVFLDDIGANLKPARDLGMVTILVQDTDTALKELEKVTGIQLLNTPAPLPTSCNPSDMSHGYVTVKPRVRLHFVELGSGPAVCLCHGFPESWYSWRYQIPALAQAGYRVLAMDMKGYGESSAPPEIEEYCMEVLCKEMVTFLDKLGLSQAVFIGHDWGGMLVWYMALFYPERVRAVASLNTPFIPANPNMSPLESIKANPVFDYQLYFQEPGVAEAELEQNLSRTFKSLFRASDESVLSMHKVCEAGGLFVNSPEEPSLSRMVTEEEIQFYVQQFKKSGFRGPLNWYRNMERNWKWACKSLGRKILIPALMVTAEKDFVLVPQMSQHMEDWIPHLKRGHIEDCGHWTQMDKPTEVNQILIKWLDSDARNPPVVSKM
CYP2C9 act – CYP2C9 (human) activation. P11712. recombinant CYP2C9, luciferin-H conversion, luminescence; active compounds read high; factor 1 = untreated enzyme, 0 = blocked. activation factor at 5 µM. 1.4% of 96,000 active. AID 1024;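 active means activation factor of 2 or more for CYP2C9 at a 5 µM dose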;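 further: 0 = sulfaphenazole-blocked wells and 1 = vehicle-only wells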
CYP2C19 act – activators of human cytochrome P450 2C19; activation factor at 5 µM; recombinant CYP2C19, luciferin-H EGE luminescence; active compounds read high; 0 = fully inhibited enzyme, 1 = untreated enzyme; 96,000 tested, under 10 active; P33261;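 active means activation factor of at least 2 at 5 µM in the primary screen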;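 further: 0 = wells with 2.5 mM tranylcypromine and 1 = vehicle-only wells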
CYP2C19 inh – human CYP2C19 inhibition; inhibition, % at 5 µM; 21% of 96,000 active; CYP2C19 Supersomes, luciferin-H EGE luminescence, 30 min; AID 778; P33261;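 active means CYP2C19 inhibition above a set limit at 5 µM in the primary screen, cut at about 50% in these data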;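 further: plate controls were negative control wells for no effect and 2.5 mM tranylcypromine positive control for full effect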
CYP2C9 inhib – blocks human cytochrome P450 2C9; P11712; CYP2C9 Supersomes, luciferin-H conversion, luminescence; inhibition, % at 5 µM; 20% of 96,000 active; AID 777;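 active means blocking of liver enzyme CYP2C9 beyond about 50% at 5 µM, limit read from the data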
sEH activator – activators of human soluble epoxide hydrolase; P34913; purified human sEH enzymatic activity, activator screen; activation, % at 2 µM; 0.04% of 91,000 active; AID 717; in the data active means activation above about 37%
An asterisk follows results filed as active; nt = not tested or not shown.

SMILES	sEH inh	CYP2C9 act	CYP2C19 act	CYP2C19 inh	CYP2C9 inhib	sEH activator
Cc1ccc(CS(=O)(=O)CCC(=O)NCCCOC(C)C)cc1	0.6	0.9	1.1	-5.4	10.4	-1.0
COc1ccccc1N1CCN(C(=O)C(=O)N/N=C/c2cccc(O)c2)CC1	-0.6	0.8	0.9	13.7	17.3	-1.1
Cc1ccc(C)c(NC(=O)Cn2nc(-c3ccccc3)nc2-c2ccccc2)c1	2.2	1.2	0.8	19.9	-20.0	-3.3
COCCn1c(Cc2ccccc2)nnc1SCC(=O)N(C)C	-5.6	1.1	1.1	-11.1	-6.6	3.4
CCN(CC(=O)NCCc1ccccc1)S(=O)(=O)c1ccc(Br)cc1	4.6	1.5	0.7	33.6	-51.3	-4.5
Cc1ccc(C)c2c(SC(C)C(=O)NCc3ccco3)nc(-c3ccccc3)nc12 (centres undefined)	14.8	nt	nt	nt	nt	-10.5
COC(=O)c1ccsc1NC(=O)CSc1nnnn1-c1ccccc1SC	8.5	2*	0.9	5.9	-98.4	-5.0
COc1ccc(C2=NOC(Cn3c(Cc4ccc(Cl)cc4)nc4c3c(=O)n(C)c(=O)n4C)C2)cc1 (centres undefined)	-12.2	0.2	0.3	74.4*	81.8*	11.7
CC(C(=O)c1ccccc1)n1c(N2CCOCC2)nc2c1c(=O)n(C)c(=O)n2C (centres undefined)	nt	1	1.1	-8.1	-3.0	nt
COc1cc(C(=O)Nc2sc3c(c2C(=O)NCc2ccco2)CCCC3)cc(OC)c1OC	-13.9	0.2	0.4	61.1*	76.4*	10.0
COc1cccc2sc(Nc3nnc(-c4ccccc4Cl)o3)nc12	nt	1.2	1	-4.3	-19.8	nt
O=C(NCCN1CCOCC1)C1CCN(c2nc3ccccc3o2)CC1	nt	0.9	1	-3.0	11.3	nt
CC1Cc2ccccc2N1C(=O)Cn1nnc(-c2ccccc2NC(=O)C2CCC2)n1 (centres undefined)	8.9	nt	nt	nt	nt	-4.1
N#CC(C#N)=c1ccc2c(c1)N1C3=C(CCCC3)CC3CCCCC31N=2 (centres undefined)	-5.2	0	0.1	90.0*	97.8*	8.4
COc1ccccc1C(=O)NCCn1cc(SCC(=O)Nc2nnc(C)s2)c2ccccc21	5.7	0.2	0.6	43.7	75.9*	-5.7
Nc1ccc(Sc2nnnn2-c2ccccc2)c(Cl)c1	8.4	1.1	0.1	93.1*	-6.7	-5.0
Cc1cccc2c1N(CCCOc1ccccc1)C(=O)C2=O	-13.8	0.6	0.4	62.5*	43.1	17.1
O=c1oc2c3c4c(cc2c2c1CCC2)OCCN4CCC3	-5.0	1	0.7	27.9	-0.6	8.2
COc1cc(OC)c2c(c1)C(=O)c1cc(OC)cc(OC)c1C2=O	-2.0	1	1	3.8	2.2	4.7
CC(C(=O)N(C1CC1)C1(C(=O)Nc2ccccc2)CCCC1)N1C(=O)c2ccccc2C1=O (centres undefined)	nt	0.8	0.6	36.6	21.5	nt
O=C(Nc1nnc(-c2ccncc2)s1)C1CCCO1 (centres undefined)	-6.7	0.5	0.2	77.8*	49.1	7.5
O=C(NC1CCN(Cc2ccccc2)CC1)c1cc(-c2ccccn2)nc2ccccc12	-2.0	0.8	1	-2.4	16.3	0.1
Cc1sc2nc(SCC(=O)NCc3ccco3)n(Cc3ccccc3)c(=O)c2c1C	-1.7	0.4	1	2.6	59.3*	1.1
CCOC(=O)c1nn(-c2ccccc2F)c(C)c1C(C)=O	2.5	0.9	0	98.3*	5.0	-5.2
Cc1sc2nc(SCC(=O)N(CCO)CCO)n(C3CCCCC3)c(=O)c2c1C	6.2	0.8	1	4.2	15.6	-5.6
SMILES	sEH inh	CYP2C9 act	CYP2C19 act	CYP2C19 inh	CYP2C9 inhib	sEH activator
Cc1cc(C(=O)CN2C(=O)NC(c3ccccc3)(c3ccccc3)C2=O)c(C)n1Cc1ccccc1	-1.6	0.3	0.7	28.9	69.7*	4.5
CC(C)c1ccc(CNc2ccc(N3CCOCC3)cc2)cc1	11.8	1	0	95.1*	-0.2	-13.6
O=C(NCc1ccccc1)c1ccc2c(c1)OCCO2	nt	0.7	0.2	84.6*	30.8	nt
CSc1ccc(Cl)c(C(=O)OCC(=O)NC2CC2)c1	2.3	1.1	0.8	22.9	-6.3	1.3
COc1cc(NC(=O)Cn2nc(C(F)(F)F)c3c2CCCC3)cc(OC)c1OC	13.7	0.9	0.8	16.4	11.7	-15.4
c1ccc(N2CCN(c3nc4ccccc4n4cnnc34)CC2)cc1	-8.7	0.5	0.3	65.3*	49.2	9.4
Cc1ccnc(N2C(=O)OC(C)(C)C2(C)O)c1 (centres undefined)	nt	0.8	0.9	10.3	16.6	nt
Cc1ccc(CN2C(=O)C3CCCN3c3ccc(S(=O)(=O)N4CCOCC4)cc32)cc1 (centres undefined)	3.0	0.6	0.9	9.9	43.4	-4.2
COc1ccc(C(CC(=O)c2ccccc2)C2CCCCC2=O)cc1 (centres undefined)	1.2	0.8	0.5	52.7*	16.8	1.5
COc1cc(OC)c(OC)cc1CNCCNC(=O)c1nonc1N	3.4	1	0.8	19.7	-3.4	-2.2
Cc1n[nH]c(=O)nc1NCc1ccccc1Cl	8.0	1.1	1.1	-6.5	-13.1	-7.1
CC(=O)c1c(C)nc2ccc(Br)cc2c1C(=O)O	-19.1	0.8	1	4.3	15.3	17.9
CC(=O)Nc1ccc2ccc3cccc4ccc1c2c34	-3.9	nt	nt	nt	nt	9.2
O=C(c1c(Cl)nc2sccn12)N(C(=O)c1c(Cl)nc2sccn12)c1ccc(Cl)cn1	11.5	0	0	100.3*	100.3*	-11.7
CCOc1ccc(-c2cc(N)n(S(=O)(=O)c3ccc(OC)cc3)n2)cc1	-3.4	0.6	1.1	-6.5	44.4	2.3
Cc1ccc(C)c(NC(=O)CSc2nnc(-c3ccccc3)n2N)c1	4.1	0.7	0.4	62.6*	34.9	-2.9
OC(c1ccccc1)(c1ccc(F)cc1)C(c1ccccc1)N1CCOCC1 (centres undefined)	5.9	1	0.3	68.7*	4.2	-4.2
CC1=C(C(=O)OCC(C)C)C(c2cc3c(cc2Br)OCO3)NC(=O)N1C (centres undefined)	25.8	0.3	0.2	83.7*	72.2*	-27.3
COc1cccc(N2C(=O)C(c3ccccc3)=C(c3nc4ccccc4s3)C2NC(C)=O)c1 (centres undefined)	-1.7	0.5	0.4	55.9*	51.4*	1.0
O=C(COC(=O)C1CCN(C(=O)c2ccc(Cl)cc2)CC1)c1ccco1	8.5	0.7	0.6	36.9	30.6	-8.0
CCOc1ccc(-c2nnc(-c3ccccc3)n2-c2ccccc2)cc1	-3.1	0.3	0.7	27.8	65.2*	0.1
CC(C)Oc1ccc(Cn2c(=O)sc3ccccc32)cc1	9.3	nt	nt	nt	nt	-8.9
O=C1NC(c2ccco2)Nc2sc3c(c21)CCN(Cc1ccccc1)C3 (centres undefined)	nt	0.3	0.8	17.9	68.6*	nt
O=C(Nc1cccc(Cl)c1N1CCCCC1)c1ccc2c(c1)OCCO2	1.3	0.3	0.8	19.1	65.4*	-3.0
CN(C)c1ccc(C(=O)OCC(=O)Nc2ccc(S(N)(=O)=O)cc2)cc1	-1.8	0.9	1	1.2	9.2	0.5
